# 697 NFkB inh – inhibitors of the PMA/ionomycin-induced NF-kB reporter in 697 B cells; 330,000 tested, 0.33% active; 697 B-cell NF-kB luciferase reporter, 16 h; inhibition, % at 4 µM; in the data active means inhibition above about 35%
# Shn3 inh set2 – reduces Shn3 3'UTR luciferase signal in osteoblasts; Clone20 osteoblast Shn3 3'UTR firefly luciferase, 24 h; inhibition, % at 12.5 µM; 360,000 tested, 0.52% active; AID 588674;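 active means mean inhibition of at least 75% with every replicate also reaching 75%; inconclusive means mean inhibition at least 75% but some replicate below; inactive means mean inhibition below 75%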
# aSyn UTR inh – 5' untranslated region of α-synuclein, MLPCN primary screen. alpha-synuclein 5'UTR reporter, inhibitor activity. inhibition, % (tested at 7.5 µM). 300,000 tested, 0.82% active; in the data active means inhibition above about 60%; inconclusive means no clear call, values can overlap the other calls;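 further: H4 neuroglioblastoma cells stably carrying SNCA 5'UTR luciferase fusion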
# Jurkat NFkB inh – inhibitors of the PMA/ionomycin-induced NF-kB reporter in Jurkat cells | PMA/ionomycin-induced NF-kB luciferase reporter, luminescence | 330,000 tested, 0.53% active | AID 435003 | inhibition, % at 4 µM; in the data active means inhibition above about 50%
# TAG inh – reduces triacylglycerol accumulation in H9c2 cells; Nile Red lipid (TAG) fluorescence; cells loaded with 200 µM oleic acid; inhibition, % at 12.5 µM; 230,000 tested, 0.66% active;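 active means pattern-corrected inhibition of lipid staining of at least 50% with the nuclear-stain viability signal not falling by more than 50%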
# Gli-Sufu antag – blocks Gli-Sufu signaling in a luciferase reporter; 340,000 tested, 0.74% active; inhibition, % at 5 µM; Sufu-KO-LIGHT fibroblasts, Gli luciferase reporter luminescence; AID 588413;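 active means inhibition above about 55%, limit read from the data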
# Jurkat NFkB conf – inhibitors of the PMA/ionomycin-induced NF-kB reporter in Jurkat cells, retest; inhibition, % at 4 µM; 2,700 tested, 27% active; shares compounds with Jurkat NFkB inh; AID 435020; Jurkat NF-kB luciferase, 16 h;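 active means inhibition reaching about 45% at 4 µM in either replicate, limit read from the data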
# Numbers stand for hits; 0 = inactive; ? = inconclusive; - = not tested or not shown. In the library only some 2.3% were active in any assay of this set; here they are far more common.
SMILES,697 NFkB inh,Shn3 inh set2,aSyn UTR inh,Jurkat NFkB inh,TAG inh,Gli-Sufu antag,others
O=C(C=Cc1ccccc1)c1cc(Br)ccc1O,-,0,-,-,0,0,
NC(N)=N/N=C/c1ccc(OS(=O)(=O)c2ccccc2)cc1,0,0,0,50.1,-,0,Jurkat NFkB conf=0
CCOc1ccc(C(=O)N2CCc3cc(OC)c(OC)cc3C2)cc1OCC,0,0,0,0,0,0,
COc1ccccc1/C=C/C(=O)Nc1cccnc1Cl,0,0,0,0,0,0,
COC(=O)Nc1nc2ccc(-c3n[nH]c(=O)c4ccccc34)cc2[nH]1,0,0,0,71,0,0,Jurkat NFkB conf=0
CCCCN(CCCC)C(=S)N/N=C/c1c(C)[nH]n(-c2ccccc2)c1=O,0,0,92.8,0,0,0,
COc1cccc(NC(=O)CN(C)C(=O)CNC(=O)c2ccc(C)s2)c1,-,0,-,-,0,0,
CCCNCc1cc(OCC)c(OCC(N)=O)cc1Br,0,0,0,0,0,0,
CN(C)CCNC(=O)C(c1ccccc1)c1ccccc1,0,0,0,0,0,0,
COc1ccc(C(=O)NCC(c2ccco2)N2CCc3ccccc32)cc1 (stereo not drawn),0,0,0,63,0,0,Jurkat NFkB conf=0
O=C(NCCF)[C@H]1C[C@@H]1[C@H](NP(=O)(c1ccccc1)c1ccccc1)c1ccccc1,0,0,0,0,0,0,
C[C@]12CC[C@@H]3c4cc(O)c(O)cc4CC[C@H]3[C@@H]1CC[C@@H]2O,0,0,0,52,0,0,Jurkat NFkB conf=0
Nc1nc(CCl)nc(N(c2ccccc2)c2ccccc2)n1,0,0,0,76,80,0,Jurkat NFkB conf=0
Cc1ccc(O)c(NC(=O)Cc2ccc3ccccc3c2)c1,0,0,0,74,0,0,Jurkat NFkB conf=0
CCOc1ccc(Nc2cc(C)nc(-n3nc(C)cc3C)n2)cc1,0,0,62.9,53.8,0,0,Jurkat NFkB conf=57.5
CCCc1nc2oc3ccccc3c(=O)c2c(=O)n1-c1ccc(C)cc1,0,0,0,0,0,0,Jurkat NFkB conf=0
S=C(c1ccc(-c2cccc(Cl)c2)o1)N1CCCCC1,0,0,0,0,0,0,Jurkat NFkB conf=0
Cc1ccc(S(=O)(=O)N2CCCOC2CNC(=O)C(=O)NCc2ccccn2)cc1 (stereo not drawn),0,0,0,0,0,0,
O=C(NN=Cc1ccccc1O)c1cccc([N+](=O)[O-])c1,-,0,-,-,0,0,
CCCCOC(=O)Nc1nc2ccccc2s1,0,0,0,0,0,0,Jurkat NFkB conf=0
Cc1ccc(O)c(N=Nc2ccc(S(=O)(=O)N3CCCC3)cc2)c1,0,0,0,0,0,0,
O=C(Nc1cccc2ccccc12)OC1C=CS(=O)(=O)C1 (stereo not drawn),0,0,0,90,0,0,Jurkat NFkB conf=65
CCS(=O)(=O)NC(C)C(c1cccs1)N1CCN(c2ccc(OC)cc2)CC1 (stereo not drawn),0,0,0,0,0,0,
CC[n+]1ccccc1/C=C1\Sc2ccc(C)cc2N1C,0,0,0,69,-,-,Jurkat NFkB conf=0
Cc1nc(SCC(=O)N(C)C2CCS(=O)(=O)C2)c2ccccc2n1 (stereo not drawn),0,0,-,0,0,0,
SMILES,697 NFkB inh,Shn3 inh set2,aSyn UTR inh,Jurkat NFkB inh,TAG inh,Gli-Sufu antag,others
Cc1cccc(N2CCCC2=Nc2ccc(Br)cc2C#N)c1,0,0,0,62,-,0,Jurkat NFkB conf=0
CCc1cccc2sc(N3CCN(C(=O)c4ccc([N+](=O)[O-])o4)CC3)nc12,0,0,0,50.8,0,76.3,Jurkat NFkB conf=0
O=C(Nc1nc(-c2nc3ccccc3s2)cs1)C1CC1,0,0,0,0,0,0,Jurkat NFkB conf=0
Cc1cc(NC(=O)CSc2nc(C(C)(C)C)nc3ccccc23)no1,0,0,0,57,0,0,Jurkat NFkB conf=0
CCSC1=NCCN1C(=O)Cc1ccc(-c2ccccc2)cc1,0,0,0,0,0,0,
Cc1cc(C)nc(S/C=C/C(=O)c2ccccc2F)n1,0,0,0,0,75.1,0,
Cc1ccc2sc(-c3ccc(NC(=O)c4cc(-n5cnnc5)ccc4Cl)cc3)nc2c1,0,0,0,0,-,0,
COC(=O)CSc1nc(-c2cccs2)ccc1C#N,0,0,0,0,-,0,Jurkat NFkB conf=0
Cc1onc(-c2ccccc2)c1C(=O)OCCOc1cccc(Cl)c1,0,0,0,52,0,0,Jurkat NFkB conf=0
CCc1ccc(O)c(CNCCNCc2cc(CC)ccc2O)c1,0,86.2,0,0,-,0,
Cc1ccc(-n2c(C(C)C)nc3oc4ccccc4c(=O)c3c2=O)cc1,0,0,0,0,0,0,Jurkat NFkB conf=0
COc1ccc(NC(=O)c2nc(S(=O)(=O)Cc3cccc(C)c3)ncc2Cl)c(OC)c1,0,97,82,54,-,0,Jurkat NFkB conf=0
COc1ccc(/C=C2\CCc3ccccc3C2=O)cc1Cn1nc(C)cc1C,0,0,0,0,0,0,
Cc1ccc2c(c1)sc(-c1ccc(N(C)C)cc1)[n+]2C,0,0,0,93,-,56,Jurkat NFkB conf=73
CCOCCOC(=O)COc1ccc(N2C(=O)c3ccccc3C2=O)cc1,0,-,0,0,-,-,
Cc1nc2ccc(NC(=O)c3cc(Cl)ccn3)cc2s1,0,0,0,0,-,0,Jurkat NFkB conf=0
O=C(Nc1nc2ccccc2c(=O)s1)c1ccco1,0,0,0,64,0,0,Jurkat NFkB conf=0
Nc1nnc(SCC(=O)OCc2ccc(F)cc2)s1,0,0,0,0,0,0,
COc1ccc(N/N=C/c2c(C(=O)O)ccc3ccccc23)cc1,0,93,0,54,0,0,Jurkat NFkB conf=0
COCCNC(=O)C(=O)Nc1ccc2c(c1)N(S(=O)(=O)c1cccs1)CCC2,0,0,0,60,0,0,Jurkat NFkB conf=0
Cc1noc(C)c1COc1cccc(C(=O)OC(C)C(=O)Nc2ccc3c(c2)OCO3)c1 (stereo not drawn),0,0,0,58,-,0,Jurkat NFkB conf=0
COc1cccc2oc3ccc(C#Cc4ccccn4)cc3c(=O)c12,0,0,0,0,0,0,
Cc1ccc(Nc2nc(N/N=C/c3c[nH]c4ccccc34)nc(N3CCOCC3)n2)cc1,0,0,0,89.3,-,0,Jurkat NFkB conf=0
CCOC(=O)c1ccccc1OC(=O)NNc1ccccc1,-,0,-,-,0,0,
CCOC(=O)CNC(=O)C1(NC(=O)CNC(=O)OCc2ccccc2)CCCC1,-,90.7,-,-,0,0,
SMILES,697 NFkB inh,Shn3 inh set2,aSyn UTR inh,Jurkat NFkB inh,TAG inh,Gli-Sufu antag,others
O=C(Nc1nc2c(s1)CCCC2)c1ccc2ncsc2c1,0,0,0,0,0,0,Jurkat NFkB conf=0
CC(C)Oc1cccc(C(=O)Nc2ccc(Br)cc2F)c1,0,0,0,0,-,0,Jurkat NFkB conf=0
Oc1c(N=Nc2ccc(F)cc2)ccc2ccccc12,0,0,0,0,-,0,
CCCC(=O)NC(c1cccc([N+](=O)[O-])c1)c1ccc2cccnc2c1O (stereo not drawn),-,87.5,-,-,0,-,
COc1ccc(-c2nc(N)ncc2Oc2ccccc2Br)c(O)c1,0,0,0,0,0,0,
COc1ccc2nc3oc(C(=O)NC4CCN(Cc5ccccc5)CC4)cc3cc2c1,0,0,-,62.5,0,0,Jurkat NFkB conf=0
COc1cc(NC(=O)NCCN2CCN(c3ccccc3)CC2)cc(OC)c1OC,0,0,0,0,-,-,

# High-throughput results deposited in PubChem by several laboratories.
